Laboratory results as given in the supplement of paper PMC10338343.
± gives the standard deviation. Over roughly 8,200 sequences, “pre-steady-state target cleavage rate” has its median near 0.024; the highest 2% begin near 1.3. The entries come from a sample that favours the highest values as a whole.

Tested on: MIWI (PIWIL1) piRISC loaded with L1MC piRNA (30 nt)
Experiment: pre-steady-state target cleavage rate (min^-1); MIWI and MILI are mouse PIWI proteins and EfPiwi is from a freshwater sponge; tags in brackets are library labels; higher = faster piRNA-guided slicing of the target
Conditions: guide: L1MC piRNA 5'p-UAACUAAAUACUAUGCAAGCUGUAGGUCCU
Summary of the method: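 In this Cleave-'n-Seq assay, uncleaved targets were sequenced and normalised to depth and to weakly complementary targets. They came from a transcribed, DNA-blocked target RNA library […] mixed with 1 nM active affinity-purified piRISC carrying one synthetic guide, with or without 500 nM GTSF1 partner protein, in HEPES–potassium acetate buffer at 33 °C for 0–8 or 0–960 min. After three trials were pooled and k3 was capped at 0.0001 min^-1, the pre-steady-state cleavage rate was obtained from a burst-and-steady-state fit.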

[1] = auxiliary factor: 500 nM mouse GTSF1
[2] = auxiliary factor: none (no GTSF1)
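Note: 1 nM active piRISC with 0.1 nM target library at 33 °C single turnover.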

Row | Sequence | pre-steady-state target cleavage rate [1] | pre-steady-state target cleavage rate [2]
1 | UCCUGGAUGUGCUAGCAUAGAAUUUAGUUA | 0.00695 ± 0.0028 | 
2 | UCCUGGAACAGCGUUGCAUAGUAUUUAGUUA | 0.939 ± 0.055 | 0.0303 ± 0.0056
3 | UCGACCUACAGCUUGCAGAGUAUUUAGUUA | 1.05 ± 0.066 | 0.0315 ± 0.0073
4 | UCCACGUACAGCUUGCAUAGAAUUUAGUUA | 0.412 ± 0.022 | 0.0297 ± 0.0084
5 | AGGACCUACAGCUUGCAUAGUUAAUUCAAA | 0.786 ± 0.23 | 
6 | UCCUCCUACAGCUUGGAUAGUAUUUAGUUA | 1.44 ± 0.045 | 0.0511 ± 0.0092
7 | UCCUCCUACAGCAUGCAUAGUAUUUAGUUA | 1.2 ± 0.051 | 0.0219 ± 0.0048
8 | UCGACGAACAGCUUGCAUAGUAUUUAGUAA | 0.962 ± 0.062 | 0.0577 ± 0.013
9 | UCCUGCUACAGCUUGCAAAGUAUUUAGAAA | 0.319 ± 0.043 | 0.00338 ± 0.0032
10 | AGGACCAACAGCUUGCAUAGUAUUUAGAUA | 0.509 ± 0.045 | 0.0557 ± 0.011
11 | AGGAGCAACAGCUUGCAUAGUAUUUAGUUA | 1.67 ± 0.069 | 0.0907 ± 0.016
12 | UCCUGCUAGAGCUUGCAUAGUAUUUACAAA | 0.186 ± 0.047 | 
13 | UCGACCUACAGUUUGCAUAGUAUUUAGUUA | 1.37 ± 0.054 | 0.0619 ± 0.0092
14 | UCCUGCUACUGCUUGCAUAGUAUAUAGUUA | 0.226 ± 0.024 | 0.0142 ± 0.0034
15 | UCCUCCUACAGCUUGCAAAGUUUUUAGUUA | 0.352 ± 0.029 | 0.0137 ± 0.0033
16 | UGGACCUACAGCUUGCAUAGUAUUUAGUA | 0.885 ± 0.062 | 0.0273 ± 0.0069
17 | UCCUGGAACAGCUUGCAUAGUUUAUAGUUA | 0.0662 ± 0.011 | 0.0101 ± 0.003
18 | UGGACCUACACGUUGCAUAGUAUUUAGUAA | 0.575 ± 0.039 | 0.00987 ± 0.0024
19 | UCCACCUACAGCAUGCAUAGUAUUUAGAUA | 0.423 ± 0.045 | 0.00605 ± 0.0027
20 | UCCUCCUACAGGAUGCAUAGUAUUUACAAA | 0.253 ± 0.041 | 
21 | UCCUGGUACAGCUUGCAAUGUAUUUAGAAA | 0.0194 ± 0.0063 | 

Row | Sequence | pre-steady-state target cleavage rate [1] | pre-steady-state target cleavage rate [2]
22 | UCCUGGUACAGCUUGCAUAGUAUUAUGAAA | 0.119 ± 0.037 | 
23 | UCCUGGAUGAGCUUGCAUAGUAUAUACAAA | 0.00918 ± 0.0054 | 
24 | UCCUGGAUGUCGAACCAUAGAAUAUAGUUA |  | < 0.0001
25 | UCGAGCUACAGCUUGCUUAGUAUUUAGUUA | 1.19 ± 0.053 | 0.0376 ± 0.0079
26 | UCCACCUACAGCUUGCAUAGUAAAUACAAA | 0.155 ± 0.037 | 
27 | UGGACCUACAGCUUGCAUACAAUUUAGUAA | 0.00447 ± 0.0027 | 
28 | UCCUGGAACAGCUGCAUAGUAUUUAGUUA | 0.767 ± 0.044 | 0.00757 ± 0.0034
29 | UCGACCUACAGCUUGCAUAGUUAUUACAAA | 0.115 ± 0.035 | 
30 | AGGACCUAGUCCUUGCAUAGUAUUUACAAA | 0.256 ± 0.046 | 0.00328 ± 0.0019
31 | UCGACCUACACGUUGCAUAGUAUUUUCAAA | 0.224 ± 0.036 | 
32 | ACGACCUACAGCUUGCAUAGUAUUUAGUUA | 1.56 ± 0.064 | 0.0997 ± 0.017
33 | UCCUGGUACACCUAGCAUAGUAUUUAGUUA | 0.278 ± 0.063 | 0.00414 ± 0.0028
34 | UCCUGCUACAGCUAGCAUAGUAUUUACAAA | 0.234 ± 0.049 | 
35 | UCCUGCUUGAGCUUGCAUAGUAUUUAGUAA | 0.491 ± 0.051 | 0.0206 ± 0.004
36 | UCGACCUACAGUUGCAUAGUAUUUAGUUA | 0.955 ± 0.065 | 0.00747 ± 0.0023
37 | UCCUGGAUGAGCAUGGAUAGUAUUUAGUUA | 0.475 ± 0.042 | 0.0081 ± 0.0031
38 | AGGACCUACUGCUUGCAUAGUAUUUAGUAA | 0.861 ± 0.077 | 0.0651 ± 0.012
39 | ACCUCCUACAGCUUGCAUAGUAUUUAGAAA | 0.54 ± 0.061 | 0.00602 ± 0.0029
40 | UGGACGUACAGCUUGCAUAGUAUUUUCAAA | 0.213 ± 0.034 | 0.00471 ± 0.0022
41 | UCGACGAUCAGCUUGCAUAGUAUUUAGUUA | 1.6 ± 0.047 | 0.0826 ± 0.017
42 | UCCCCCUACAGCUUGCAUAGUAUUUAGUUA | 1.28 ± 0.039 | 0.0819 ± 0.014

Row | Sequence | pre-steady-state target cleavage rate [1] | pre-steady-state target cleavage rate [2]
43 | UCGACCUACAGCUUGCAUAGUAUUUAGAUA | 0.564 ± 0.043 | 0.0299 ± 0.0074
44 | UCGACCUACGAGCUUGCAUAGUAUUUAGUUA | 0.737 ± 0.077 | 0.0529 ± 0.011
45 | AGGACCUACAGCUAGCAUAGUAAUUAGUUA | 0.745 ± 0.06 | 0.0091 ± 0.0021
46 | AGGACCUACAGGUAGCAUAGUAUUUAGUUA | 1.04 ± 0.054 | 0.00995 ± 0.0022
47 | UCCUGCUACAGCUUGCUUAGAAUUUAGUUA | 0.247 ± 0.026 | 0.00845 ± 0.0029
48 | UCCUGGUACAGCUUGGUUAGUAUUUAGUAA | 0.412 ± 0.079 | 0.0101 ± 0.0031
49 | UGGACCUACAGCCUGCAUAGUAUUUAGUUA | 1.34 ± 0.048 | 0.0741 ± 0.013
50 | UCGACCUUCUGCUUGCAUAGUAUUUAGUUA | 1.45 ± 0.048 | 0.0653 ± 0.011
51 | UCGUCCUAGAGCUUGCAUAGUAUUUAGUUA | 0.957 ± 0.041 | 0.0436 ± 0.0072
52 | UGGACCUACAGCUUGCUUAGUAUAUAGUUA | 0.842 ± 0.063 | 0.0175 ± 0.0052
53 | UGGACCUACAGCUUCGAUAGUAUUUAGUAA | 0.307 ± 0.04 | 
54 | UCCUGGAACAGCUUGCAUACAAUUUAGUAA | 0.0102 ± 0.0056 | 
55 | UCCUGGUACAGCUUGCAUAGUUAUUAGUAA | 0.0627 ± 0.017 | 0.00413 ± 0.0036
56 | UGGACCAACAGCUUGCAUAGUAUUUAGUUA | 1.35 ± 0.047 | 0.0769 ± 0.013
57 | UGGACCUACAGCUUGUCAUAGUAUUUAGUUA | 0.706 ± 0.1 | 0.00373 ± 0.0033
58 | UGGACCUACAGCUUGCAUAGUUUUUACUUA | 0.0927 ± 0.013 | 0.0125 ± 0.0027
59 | UCCAGGUACAGCUUGCAUAGUAUUUAGUUA | 1.09 ± 0.04 | 0.0764 ± 0.011
60 | AGGACCACAGCUUGCAUAGUAUUUAGUUA | 1.29 ± 0.066 | 0.0967 ± 0.019
61 | UCCACCUACAGCUUCCAUAGUAUUUACAAA | 0.0165 ± 0.008 | 
62 | UGGACCUACACCUUGCAUAGUAUUUUCAAA | 0.327 ± 0.05 | 0.00389 ± 0.0023
